This assay concerns the target AMP-activated protein kinase, AMPK (Homo sapiens) (UniProt P54646+O43741+P54619+Q9UGJ0+Q9Y478+Q13131+Q9UGI9). The experiment in a line: AMP-dependent Kinase enzyme assay. An in vitro enzyme assay that detects ADP turnover that is directly proportional to AMPK activity. This uses naive AMPK that is activated during the assay with MK-8722. It is filed as functional. The arrangement: scale not given: direction of the effect not stated beside the values. Particulars: 30 µM.
Take `COCCNC(=O)N1CCN(c2cc(F)ccc2F)CC1`: the Percent Effect turned out to be 7.95%. As to `Cc1cc(N2CCOC(c3ccc(N(C)C)cn3)C2)nc(N)n1` (stereo not given), the Percent Effect was 7.96%. For the compound `CNC(=O)c1sc2ncccc2c1C1CCN(C(=O)CCOC)C1` (stereo not given), the Percent Effect came to 21.5%.

For the compound `CC(O)Cc1cn(CC2CCN(C3CCSCC3)CC2)nn1` (stereo not given), the Percent Effect was -7.5%. For `CN(C)S(=O)(=O)NC1CCCc2c1cnn2-c1ccc(C(C)(C)C)cc1` (stereo not given), the Percent Effect was 88.7%. Then `CCN(CC1=CCN(C)CC1)C(=O)CCOC`, with -8.72%; and `Cc1nonc1CN(C)c1nc(-c2ccco2)nc2c1CCN(C)CC2`, with 4.86%; and `O=C(Nc1ccccc1OCCc1ccccn1)N1CCOCC(O)C1` (stereo not given), with 2.87%. Regarding `Cc1cccc(COc2ccc(C(C)NC(=O)CNC(N)=O)cc2)c1` (stereo not given), the Percent Effect is 1.42%.

Take `CCn1ncnc1C1CC(=O)NCc2nc(N)sc21` (stereo not given): the Percent Effect was -18.1%. Next, `Cc1c(NC(=O)CN(C)S(C)(=O)=O)cccc1OC1CCCC1`: -0.429%; `CN1CCN(CC2(O)CCCN(S(=O)(=O)c3cn[nH]c3)CC2)CC1` (stereo not given): 13%.

`CCn1cnnc1CCNC(=O)CCNC(=O)c1ccccc1F`: the Percent Effect was -0.474%. Next, `Cn1cc(C(=O)NCc2ccc(OC3CCCCC3)nc2)ccc1=O`: -0.122%; `COc1ccc(F)cc1-c1ccccc1CC1CNCCNC1=O` (stereo not given): 4.74%; `COCCS(=O)(=O)NCc1ccc(N(C)C)c(C)c1`: 6.36%. Next, `CCS(=O)(=O)N1Cc2ccccc2CC1C(=O)OCc1cc(C)no1` (stereo not given): 5.87%; `Cc1noc(C)c1CNCC1CNc2ccnn2C1` (stereo not given): -0.962%.

As to `Cc1cccc2nc(CN3CCC(N4CCN(C)C4=O)CC3)cn12`, the Percent Effect worked out at 6.81%. Then `CC(CNC(=O)CCn1cncn1)N1CCc2ccccc21` (stereo not given), with 6.66%; and `Cc1ccccc1-n1ccnc1S(=O)(=O)Cc1nsc(N(C)C)n1`, with -1.55%. As to `CC1(C)Cc2nc(C(C)(C)C)ncc2C(NC(=O)CN)C1` (stereo not given), the Percent Effect is -5.88%.

Consider `CN(Cc1ccncc1)c1cncc(Br)c1`, for which the Percent Effect is 3.2%. Next, `N#Cc1cccnc1NCc1cccnc1N1CCCCC1`: 7.89%; `O=C1CCCN1C1CCCN(CCn2cc(Cl)cn2)C1` (stereo not given): 7.29%. Next, `CC(C)(C)c1cn2c(n1)C(CNCc1ccccn1)CCC2` (stereo not given): -3.66%; `COCCN(Cc1ccccn1)C(=O)Nc1cccnc1-n1cccn1`: -0.778%.

Regarding `Cc1n[nH]c(C)c1CCc1ccc(S(C)(=O)=O)cc1`, the Percent Effect was 0.986%. Then `Cc1cc(CN2CCC(C3CCN(Cc4cccnc4)CC3)C2)[nH]n1` (stereo not given), with -8.19%. For the compound `CC(C)[C@H](N)C(=O)N1CCCC(C2=Nc3ccccc3S(=O)(=O)N2)C1` (stereo not given in full), the Percent Effect was determined as 7.27%. Then `O=C1NCCCN1Cc1nc(-c2ccc(N3CCCCC3)cc2)no1`, with 3.5%; and `COc1cc(NC2CCCN(c3ncccn3)C2)cc(OC)c1` (stereo not given), with -64.1%; and `O=C1NC(C(=O)NCc2cccnc2Oc2ccccc2F)CO1` (stereo not given), with 4.53%. Next, `O=C(c1ccc(Cl)s1)N1CCCn2nc(CN3CC[C@H](F)C3)cc2C1`: 3.24%.

Consider `Cc1cc(C(=O)N2CC[C@](C)(O)[C@H](C)C2)c(C)n1C`, for which the Percent Effect is -6.41%. Regarding `COc1ccccc1S(=O)(=O)N1CCN(C)[C@@H]2CS(=O)(=O)C[C@@H]21`, the Percent Effect was -1.29%. Next, `CN(Cc1ncnn1C1Cc2ccccc2C1)C1CCS(=O)(=O)C1` (stereo not given): 1.61%. Regarding `Cc1ncoc1C(=O)N1CCCC(c2ccc3c(N)nn(C)c3n2)C1` (stereo not given), the Percent Effect is 11.4%. Then `COc1cccc(-c2ncc(CN3CC[C@H](CO)[C@@H](O)C3)s2)c1`, with -0.478%. Next, `CN1CCN([C@H]2CCN(C(=O)c3cc(Cl)cn3C)C[C@H]2CCCO)CC1`: 13.2%.
